The source of these data is ChEMBL document CHEMBL1961873, “Compounds: GSK PKIS; Assays: Nanosyn kinase panel” (2012).

The target of the first assay is Tyrosine-protein kinase SYK (Homo sapiens) (UniProt P43405). Conditions: at 1 µM.
For the compound `CS(=O)(=O)Nc1cccc(-c2ccc3c(NC(=O)C4CC4)n[nH]c3c2)c1`, the inhibition turned out to be 0.89%.

In the case of `Cc1ccc2c(c1)/C(=N/Nc1ccc(S(N)(=O)=O)cc1)C(=O)N2`, the inhibition was -2.83%.

As to `O=C1Nc2ccccc2/C1=C/Nc1ccc2[nH]c(=O)[nH]c2c1`, the inhibition is -5.15%.

Turning to `C[C@@H](Oc1cc(-n2cnc3ccc(OC[C@@H](O)CO)cc32)sc1C(N)=O)c1ccccc1Cl`, the inhibition is 0.64%.

For `Cc1cc(-c2ccccn2)cc(C)c1/C=C/c1cncc(-c2nn[nH]n2)c1`, the inhibition was -0.42%.

`NS(=O)(=O)c1ccc(Nc2cc(-c3cccc(O)c3)n[nH]2)cc1`: the inhibition is -0.51%.

`Cc1ccc(C(=O)NC2CC2)cc1-c1ccc2[nH]ncc2c1`: the inhibition was -0.05%.

With `COC(=O)Nc1nc2cc(Oc3ccc(NC(=O)Nc4cccc(Br)c4)cc3)ccc2[nH]1`, the inhibition was found to be 0.53%.

With `COc1ccc(-c2nn3ncccc3c2-c2ccnc(Nc3cccc(C(F)(F)F)c3)n2)cc1`, the inhibition is -2.11%.

Take `[O-][S+]1CCN(Cc2ccc(-c3ccc4ncnc(Nc5ccc(OCc6ccccc6)c(Cl)c5)c4c3)o2)CC1`: the inhibition stood at 0%.

`CS(=O)(=O)CCNCc1nc(-c2ccc3ncnc(Nc4ccc(OCc5cccc(C(F)(F)F)c5)cc4)c3c2)cs1`: the inhibition worked out at 2.72%.

For the compound `CN(C)c1cc2c(Nc3ccc4c(cnn4Cc4ccccc4)c3)ncnc2cn1`, the inhibition is 0.09%.

Turning to `Oc1cccc(-c2nc(-c3ccccc3)[nH]c2-c2ccncc2)c1`, the inhibition was 1.53%.

Turning to `Cc1ccc(O)cc1Nc1ccnc2ccc(S(C)(=O)=O)cc12`, the inhibition is -3.99%.

As for `CCS(=O)(=O)c1ccc(OC)c(Nc2nccc(N(C)c3ccc4c(C)n[nH]c4c3)n2)c1`, the inhibition was -6.17%.

As for `NS(=O)(=O)c1cccc(-c2cc3ccncc3cc2OCc2ccccc2)c1`, the inhibition is -1.17%.

Take `COc1cc2ncnc(Nc3ccc4c(cnn4Cc4ccccc4)c3)c2cc1OC`: the inhibition was 0.48%.

For the compound `COc1cc(Nc2nccc(-c3cnn4ncccc34)n2)cc(OC)c1`, the inhibition stood at 61.2%.

In the case of `ON=C1CCc2cc(-c3nc(C4CCNCC4)[nH]c3-c3ccncc3)ccc21`, the inhibition was 0.36%.

In the case of `COc1cc2ncnc(Nc3ccc(C)c(O)c3)c2cc1OC`, the inhibition came to 0.27%.

Take `O=S(=O)(CCOCc1ccc(-c2ccc3ncnc(Nc4ccc(OCc5cccc(F)c5)c(Cl)c4)c3c2)o1)c1ccccc1`: the inhibition turned out to be 1.2%.

As for `FC(F)(F)c1ccc(-c2nn3ncccc3c2-c2ccnc(Nc3ccc4c(c3)OCCO4)n2)cc1`, the inhibition is 0.25%.

For `O=C(Nc1ccc(Oc2ccc3[nH]c(NC(=O)c4ccco4)nc3c2)cc1)Nc1cc(C(F)(F)F)ccc1F`, the inhibition is -2.67%.

On to `NC(=O)c1sc(-n2cnc3ccccc32)cc1OCc1ccccc1Br`, for which the inhibition is -0.37%.

For `CCCN1CCCC(c2ccc(Nc3nc(Nc4cc(F)ccc4C(N)=O)c4cc[nH]c4n3)c(OC)c2)C1` (stereo unspecified), the inhibition came to 75.8%.

As for `COc1ccc2ncnc(Nc3ccc(OCc4ccccc4)cc3)c2c1`, the inhibition was -1.05%.

Take `CCn1c(-c2nonc2N)nc2c(C#CC(C)(C)O)nc(OCCNC)cc21`: the inhibition turned out to be 0.91%.

Consider `NS(=O)(=O)c1ccc(-c2cc3ccncc3cc2OCc2ccccc2)cc1`, for which the inhibition came to 0.64%.

As to `COC(=O)c1ccc2c(c1)C(=Cc1cc(Br)c(O)c(Br)c1)C(=O)N2`, the inhibition is -1.69%.

For `Nc1nccc(C#Cc2cncnc2Nc2ccc(OCc3cccc(F)c3)c(Cl)c2)n1`, the inhibition is -0.63%.

As to `Cc1ccc2c(-c3ccnc(Nc4ccc5c(c4)OCCO5)n3)c(-c3ccc(C(F)(F)F)cc3)nn2n1`, the inhibition is -4.13%.

As to `Nc1nccc(-c2c(-c3ccc(F)cc3)ncn2CCCN2CCOCC2)n1`, the inhibition is -0.03%.

In the case of `COc1cc(/C=N/Nc2ncnc3c2cnn3C(C)C)ccc1O`, the inhibition came out at 35.4%.

The target of another assay is T1, Tyrosine-protein kinase Tec (Homo sapiens) (UniProt P42680).
T1 sequence (whole entry): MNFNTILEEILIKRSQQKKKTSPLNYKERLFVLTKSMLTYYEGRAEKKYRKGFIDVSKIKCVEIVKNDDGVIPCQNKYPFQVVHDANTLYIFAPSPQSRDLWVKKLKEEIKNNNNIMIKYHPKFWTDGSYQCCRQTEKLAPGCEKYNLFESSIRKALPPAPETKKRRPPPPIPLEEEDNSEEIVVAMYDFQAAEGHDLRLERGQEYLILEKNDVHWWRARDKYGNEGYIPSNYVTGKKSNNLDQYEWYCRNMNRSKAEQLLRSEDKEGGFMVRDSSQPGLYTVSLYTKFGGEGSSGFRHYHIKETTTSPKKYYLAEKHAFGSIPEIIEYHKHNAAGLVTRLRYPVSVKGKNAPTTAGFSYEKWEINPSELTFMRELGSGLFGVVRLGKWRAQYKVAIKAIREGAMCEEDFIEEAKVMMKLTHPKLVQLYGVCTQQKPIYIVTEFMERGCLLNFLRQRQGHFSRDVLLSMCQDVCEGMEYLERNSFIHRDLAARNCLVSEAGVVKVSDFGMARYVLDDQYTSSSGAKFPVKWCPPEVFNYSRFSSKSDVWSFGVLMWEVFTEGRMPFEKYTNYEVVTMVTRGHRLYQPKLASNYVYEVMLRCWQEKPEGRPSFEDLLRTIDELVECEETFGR
Conditions: at 0.1 µM.
As to `CS(=O)(=O)Nc1cccc(-c2ccc3c(NC(=O)C4CC4)n[nH]c3c2)c1`, the inhibition was found to be 2.55%.

As for `Cc1ccc2c(c1)/C(=N/Nc1ccc(S(N)(=O)=O)cc1)C(=O)N2`, the inhibition amounted to 1.52%.

In the case of `O=C1Nc2ccccc2/C1=C/Nc1ccc2[nH]c(=O)[nH]c2c1`, the inhibition came out at 9.34%.

With `C[C@@H](Oc1cc(-n2cnc3ccc(OC[C@@H](O)CO)cc32)sc1C(N)=O)c1ccccc1Cl`, the inhibition was -0.35%.

As for `Cc1cc(-c2ccccn2)cc(C)c1/C=C/c1cncc(-c2nn[nH]n2)c1`, the inhibition worked out at 4.67%.

As for `NS(=O)(=O)c1ccc(Nc2cc(-c3cccc(O)c3)n[nH]2)cc1`, the inhibition came to 5.22%.

With `Cc1ccc(C(=O)NC2CC2)cc1-c1ccc2[nH]ncc2c1`, the inhibition is -3.67%.

In the case of `COC(=O)Nc1nc2cc(Oc3ccc(NC(=O)Nc4cccc(Br)c4)cc3)ccc2[nH]1`, the inhibition was 4.37%.

`COc1ccc(-c2nn3ncccc3c2-c2ccnc(Nc3cccc(C(F)(F)F)c3)n2)cc1`: the inhibition turned out to be 1.14%.

Take `[O-][S+]1CCN(Cc2ccc(-c3ccc4ncnc(Nc5ccc(OCc6ccccc6)c(Cl)c5)c4c3)o2)CC1`: the inhibition was -0.94%.

In the case of `CS(=O)(=O)CCNCc1nc(-c2ccc3ncnc(Nc4ccc(OCc5cccc(C(F)(F)F)c5)cc4)c3c2)cs1`, the inhibition was determined as 4.74%.

Regarding `CN(C)c1cc2c(Nc3ccc4c(cnn4Cc4ccccc4)c3)ncnc2cn1`, the inhibition is 3.97%.

Consider `Oc1cccc(-c2nc(-c3ccccc3)[nH]c2-c2ccncc2)c1`, for which the inhibition came out at 5.02%.

Regarding `Cc1ccc(O)cc1Nc1ccnc2ccc(S(C)(=O)=O)cc12`, the inhibition was determined as 77.9%.

Take `CCS(=O)(=O)c1ccc(OC)c(Nc2nccc(N(C)c3ccc4c(C)n[nH]c4c3)n2)c1`: the inhibition amounted to 4.3%.

In the case of `NS(=O)(=O)c1cccc(-c2cc3ccncc3cc2OCc2ccccc2)c1`, the inhibition was determined as 5.34%.

For `COc1cc2ncnc(Nc3ccc4c(cnn4Cc4ccccc4)c3)c2cc1OC`, the inhibition was found to be 3.95%.

For `COc1cc(Nc2nccc(-c3cnn4ncccc34)n2)cc(OC)c1`, the inhibition is 9.2%.

`ON=C1CCc2cc(-c3nc(C4CCNCC4)[nH]c3-c3ccncc3)ccc21`: the inhibition was found to be 1.46%.

In the case of `COc1cc2ncnc(Nc3ccc(C)c(O)c3)c2cc1OC`, the inhibition amounted to 11.1%.

On to `O=S(=O)(CCOCc1ccc(-c2ccc3ncnc(Nc4ccc(OCc5cccc(F)c5)c(Cl)c4)c3c2)o1)c1ccccc1`, for which the inhibition turned out to be 0.41%.

As for `FC(F)(F)c1ccc(-c2nn3ncccc3c2-c2ccnc(Nc3ccc4c(c3)OCCO4)n2)cc1`, the inhibition came to 3.97%.

In the case of `O=C(Nc1ccc(Oc2ccc3[nH]c(NC(=O)c4ccco4)nc3c2)cc1)Nc1cc(C(F)(F)F)ccc1F`, the inhibition was -1.71%.

Consider `NC(=O)c1sc(-n2cnc3ccccc32)cc1OCc1ccccc1Br`, for which the inhibition is 4.6%.

Take `CCCN1CCCC(c2ccc(Nc3nc(Nc4cc(F)ccc4C(N)=O)c4cc[nH]c4n3)c(OC)c2)C1` (stereo unspecified): the inhibition was found to be 4.67%.

Turning to `COc1ccc2ncnc(Nc3ccc(OCc4ccccc4)cc3)c2c1`, the inhibition worked out at 2.8%.

`CCn1c(-c2nonc2N)nc2c(C#CC(C)(C)O)nc(OCCNC)cc21`: the inhibition is 5.49%.

Consider `NS(=O)(=O)c1ccc(-c2cc3ccncc3cc2OCc2ccccc2)cc1`, for which the inhibition was determined as 2.94%.

For the compound `COC(=O)c1ccc2c(c1)C(=Cc1cc(Br)c(O)c(Br)c1)C(=O)N2`, the inhibition was 9.11%.

With `Nc1nccc(C#Cc2cncnc2Nc2ccc(OCc3cccc(F)c3)c(Cl)c2)n1`, the inhibition was determined as 5.34%.

For `Cc1ccc2c(-c3ccnc(Nc4ccc5c(c4)OCCO5)n3)c(-c3ccc(C(F)(F)F)cc3)nn2n1`, the inhibition is -0.12%.

Take `Nc1nccc(-c2c(-c3ccc(F)cc3)ncn2CCCN2CCOCC2)n1`: the inhibition turned out to be 3.86%.

For `COc1cc(/C=N/Nc2ncnc3c2cnn3C(C)C)ccc1O`, the inhibition came to 3.27%.
